Source: PubChem BioAssay AID504411 (The Scripps Research Institute Molecular Screening Center, 2011)
Out of some 340,000 compounds screened, about 200 (0.059%) were called active. Cut-off read from the data, not from the text of the source: active = inhibition above about 34%; inactive = the rest. Many of the other results were omitted from the sample, so actives are more common in it than they were.

molecular target: Diacylglycerol lipase-beta (Homo sapiens) (UniProt Q8NCG7); experiment: DAGLB lipase inhibitors, primary screen, biochemical, fluorescence, HTS (AID 504411); details: HEK293T DAGLB membrane lysate, EnzChek fluorogenic substrate; at 5.17 µM; stronger effect = higher value;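 note: 0% = enzyme with vehicle and 100% = wells lacking enzyme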
Sequence (Q8NCG7 whole entry, looked up): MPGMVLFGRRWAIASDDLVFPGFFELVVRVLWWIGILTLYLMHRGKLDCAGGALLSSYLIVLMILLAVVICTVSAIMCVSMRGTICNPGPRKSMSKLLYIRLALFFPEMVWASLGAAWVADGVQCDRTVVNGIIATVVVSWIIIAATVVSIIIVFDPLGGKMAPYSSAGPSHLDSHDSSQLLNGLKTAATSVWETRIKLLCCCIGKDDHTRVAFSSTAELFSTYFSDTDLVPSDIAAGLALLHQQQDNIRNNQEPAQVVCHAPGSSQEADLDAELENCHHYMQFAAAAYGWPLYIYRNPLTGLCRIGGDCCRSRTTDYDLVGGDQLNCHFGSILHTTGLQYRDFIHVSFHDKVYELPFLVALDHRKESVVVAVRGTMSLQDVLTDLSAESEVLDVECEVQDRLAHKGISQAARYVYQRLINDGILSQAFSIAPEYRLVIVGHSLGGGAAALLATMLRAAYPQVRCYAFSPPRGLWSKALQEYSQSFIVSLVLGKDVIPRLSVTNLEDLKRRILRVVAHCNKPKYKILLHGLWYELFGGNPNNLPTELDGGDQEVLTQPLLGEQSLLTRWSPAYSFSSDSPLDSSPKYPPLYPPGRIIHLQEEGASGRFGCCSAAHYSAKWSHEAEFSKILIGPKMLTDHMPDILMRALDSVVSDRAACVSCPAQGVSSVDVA

Row | SMILES | inhibition
1 | CCOc1nnc(C)c2c(C)n(-c3cccc(Cl)c3)nc12 | -5.36% (inactive)
2 | CC(=O)Nc1ccc(/C(C)=N/NC(=O)CN(c2ccccc2Br)S(C)(=O)=O)cc1 | 1.17% (inactive)
3 | CCOC(=O)C1=C(C)OC(N)=C(C#N)C1c1cncc(-c2ccc(F)cc2)c1 (configuration not stated) | -3.22% (inactive)
4 | COc1ccc(/C=N/OCc2ccccc2C#N)c(OC)c1 | -2.91% (inactive)
5 | COc1ccccc1C1CCN(C(=S)Nc2ccc(Br)cc2)CC1 | 23.2% (inactive)
6 | COc1ccc(C(=O)OCC(=O)Nc2cc(C)on2)cc1F | 1.42% (inactive)
7 | Cc1ccc(Cl)c(NC(=O)CN(C)CC(=O)Nc2ccc(F)c(F)c2F)c1Cl | 2.92% (inactive)
8 | Cn1c(-c2ccc(C(=O)c3ccccc3)s2)nc2ccccc21 | -0.73% (inactive)
9 | CCn1c(SCC(=O)N2CCCC2=O)nc2ccccc21 | -0.5% (inactive)
10 | C=CCn1nc(-c2ccccc2)c2c(C)onc2c1=O | -0.48% (inactive)
11 | CCN(CC(=O)Nc1ccc(NC(C)=O)cc1)C(=O)CSC(=S)N1CCCC1 | -0.87% (inactive)
12 | COc1ccc(CNC(=O)c2ccc3oc(C(C)C)nc3c2)cc1 | -2.02% (inactive)
13 | COc1ccc(-c2nc(N)sc2C2(O)C(=O)Nc3c(Br)cc(F)cc32)cc1OC (configuration not stated) | -0.83% (inactive)
14 | COc1cccc(N(C(=O)CNC(=O)c2ccco2)C(C(=O)NC2CCCCC2)c2cccnc2)c1 (configuration not stated) | -2.11% (inactive)
15 | O=C(CCNC(=O)c1ccc([N+](=O)[O-])cc1)NC1CCCCC1 | 0.66% (inactive)
16 | Cc1ccccc1C(=O)NNC(=O)CN1C(=O)c2ccccc2C1=O | 0.77% (inactive)
17 | Cc1ccc(N2CC(C(=O)N3CCC4(CC3)CC(=O)c3ccccc3O4)CC2=O)cc1C (configuration not stated) | -0.05% (inactive)
18 | Cc1ccc(S(=O)(=O)N2[C@@H](c3ccc(Br)cc3)C(C(=O)O)=C[C@H]2CC2CCCC2)cc1 | 7.5% (inactive)
19 | C/C(=N\OCC(=O)Nc1ccc(Br)cc1)c1cccs1 | -7.81% (inactive)
20 | Cc1c(CCO)c(=O)[nH]n1C(=O)c1c(F)cccc1F | -0.98% (inactive)
21 | Cc1ccccc1C(=O)N1CCC(C(=O)Oc2ccc(C#N)cc2)CC1 | -0.99% (inactive)

Row | SMILES | inhibition
22 | COc1ccc(C(=O)NCc2ccc(C)cc2)cc1S(=O)(=O)N1CCCC1 | -0.31% (inactive)
23 | O=C(NC1CCCC1)C1CC(=O)N(c2ccc(F)cc2)C1 (configuration not stated) | 2.14% (inactive)
24 | O=C(Cn1ncc2c3ccccc3n(Cc3ccccc3)c2c1=O)NCCCN1CCOCC1 | -2.32% (inactive)
25 | CN(C)c1ccc(NC(=O)CN2C3CCCC2CC(NC(=O)c2ccccc2)C3)cc1 (configuration not stated) | 0.94% (inactive)
26 | OC(c1ccccc1)c1nccn1Cc1ccccc1 (configuration not stated) | 0.02% (inactive)
27 | CCCNC(=O)CCn1cc(-c2ccc(OC)cc2)nc1CCN | -2.88% (inactive)
28 | COCCCNC(=O)[C@H]1N2C(=O)c3ccccc3C2SC1(C)C (some centres not stated) | -1.33% (inactive)
29 | O=C(Cc1ccc(Cl)cc1)NCc1nc(-c2ccccc2)no1 | -5.92% (inactive)
30 | O=C(O)CC(c1ccccc1F)N1Cc2ccccc2C1=O (configuration not stated) | 1.06% (inactive)
31 | Cc1ccnc(NC(=O)C2CCN(S(=O)(=O)c3c(C)c(C)cc(C)c3C)CC2)c1 | -5.56% (inactive)
32 | COc1ccc(OC)c(NC(=O)c2cccc(S(=O)(=O)N3CCN(C(C)=O)CC3)c2)c1 | -0.51% (inactive)
33 | O=C(O)c1ccccc1-c1ccccc1C(=O)Nc1ccccc1Br | 0.09% (inactive)
34 | CCN(CC(=O)NCCCN1CCOCC1)S(=O)(=O)c1cc(Cl)ccc1Cl | 3.54% (inactive)
35 | CC(=O)c1nn(-c2cccc(C(F)(F)F)c2)c(=O)[nH]c1=O | -0.12% (inactive)
36 | c1ccc2c(c1)OCCOCCOCCO2 | 0.06% (inactive)
37 | CN(C(=O)CSc1nnc(C2CC2)n1C)C1CCCc2ccccc21 (configuration not stated) | 1.81% (inactive)
38 | COc1ccc(S(=O)(=O)Nc2ccc3cn[nH]c3c2)cc1[N+](=O)[O-] | -1.73% (inactive)
39 | CCOC(=O)CN(C(=O)COc1nc(-c2ccccc2)cc(C)c1C#N)c1ccc(F)cc1 | -4.62% (inactive)
40 | COc1ccc(C2=NS(=O)(=O)N(C)C(C(=O)NC(C)c3ccccc3)=C2)cc1 (configuration not stated) | -1.27% (inactive)
41 | CC(CC(=O)N1CCN(c2ccccc2)CC1)S(=O)(=O)c1ccc2c(c1)NC(=O)CS2 (configuration not stated) | 1.53% (inactive)
42 | CC(=O)c1nn(-c2cccc(Br)c2)cc1C(=O)c1cccc2ccccc12 | -10.7% (inactive)

Row | SMILES | inhibition
43 | CC(=O)Nc1ccc(N2C(=O)C3C4CC(=O)C(c5ccccc54)C3C2=O)cc1 (configuration not stated) | 2.73% (inactive)
44 | Cc1oc2cc(Br)c(O)c(Br)c2c1C(=O)c1ccccc1 | -1.78% (inactive)
45 | O=C1N(c2ccc(Cl)cc2)C(c2ccc(Cl)cc2)N2CCCN12 (configuration not stated) | -1.46% (inactive)
46 | O=C(O)c1ccc(/C=N/NC(=S)NCc2ccccc2)cc1 | 3.11% (inactive)
47 | Cc1nc(NC(=O)c2ccc3c(c2)OCCO3)ccc1Br | -9.56% (inactive)
48 | O=C(Nc1cccc(Cl)c1)C1CCCN(c2cnccn2)C1 (configuration not stated) | -0.35% (inactive)
49 | CCOC(=O)C1CCN(C(=O)Nc2ccc(C)c(Cl)c2)CC1 | 0.52% (inactive)
50 | O=C(CN1CCC(NC(=O)C2CC2)CC1)Nc1ccccc1[N+](=O)[O-] | 1.28% (inactive)
51 | CC(=O)Nc1ccc(NS(=O)(=O)c2cc(C)sc2C)cc1 | 2.41% (inactive)
52 | Cc1ccc(OCCCCN2CCCCC2)c(Br)c1 | 1.62% (inactive)
53 | CCC(Oc1ccccc1C)C(=O)Nc1ccc(S(=O)(=O)Nc2cc(C)on2)cc1 (configuration not stated) | 2.56% (inactive)
54 | Cc1sc(NC(=O)C2C3CCC(O3)C2C(=O)O)c(C(=O)OC(C)C)c1-c1ccc(Cl)cc1 (configuration not stated) | 6.11% (inactive)
55 | CCN1CCN(CC(=O)c2cc(OC)c(OC)c(OC)c2)CC1 | -1.97% (inactive)
56 | CS(=O)(=O)N1CCCC(C(=O)Nc2ccccc2C(F)(F)F)C1 (configuration not stated) | -1.81% (inactive)
57 | O=C1CCCN1CCCNC(=S)Nc1ccc(F)c(Cl)c1 | 0.01% (inactive)
58 | COc1cccc(/C=N/Nc2ccc(S(=O)(=O)Nc3ccccc3C(=O)O)cc2[N+](=O)[O-])c1O | 39.5% (active)
59 | CC(OC(=O)c1cc2ccccc2o1)C(=O)Nc1ccc(N2CCOCC2)cc1 (configuration not stated) | -1.16% (inactive)
60 | COC(=O)c1ccccc1NS(=O)(=O)c1ccc2[nH]c(=O)[nH]c2c1 | -1.28% (inactive)
61 | Cc1ccc(-c2nn(C(C)(C)C)c3ncnc(N)c23)cc1 | -2.33% (inactive)
62 | Nc1ccc(OCC(O)C[n+]2ccc(CCS(=O)(=O)[O-])cc2)cc1 (configuration not stated) | 0.26% (inactive)
